Screening results deposited in PubChem BioAssay by National Center for Advancing Translational Sciences (NCATS).
HCV inhibitor – inhibitors of hepatitis C virus infection. 3.4% of 340,000 active. Huh7.5.1 HCVcc-Cre infection, luciferase reporter, 44 h. Potency, µM (titrated, usually from 41.8 µM), inactives show at the top dose activity change, negative = inhibition, most hits filed as inhibitors; note: potency is the fitted concentration of half-maximal effect; % is set by controls: 0 for no effect and ±100 for the full control effect
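A cell-based infection assay in which seeded cells (1,000 per well) receive test compound after 4 h, are inoculated with HCVcc-Cre at approximately 0.5 moi, and are incubated 44 h before luminescence detection.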
Cycloheximide cs – counter-screen for Shiga toxin inhibitors: cycloheximide protein synthesis inhibition; 12% of 300,000 active; cell reporter, cycloheximide protein synthesis inhibition counterscreen; max response, %; in the data active = max response mostly above about 13%, no sharp cut-off; inactive = mostly below about 14%; note: read at 38.3 µM for the half of the compounds with a filed dose; 0% is about no effect
Shiga toxin inh – blocks Shiga toxin action in Vero cells; inhibition, % at 38.7 µM; 9.2% of 290,000 active; Vero cells, Shiga toxin protein synthesis inhibition reporter; AID 2315; in the data active = inhibition mostly above about 28%, no sharp cut-off; inactive = mostly below about 43%; note: 0% is about no effect
HCMV antiviral – blocks human cytomegalovirus replication | HFF cells, HCMV-luciferase reporter, 72 h; stronger effect = lower value | activity change, negative = inhibition, % at 57.5 µM | 4.5% of 410,000 active | AID 1259415; in the data active = activity change below about -60%; inconclusive = no clear call, values can overlap the other calls; inactive = above about -39%; note: % is set by controls: 0 for no effect and ±100 for the full control effect
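Compounds were evaluated in HFFs infected with an HCMV luciferase reporter virus (MOI 1 PFU/cell). Luciferase in lysates collected 72 h post infection served as the replication measure.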
Pf growth 96h – P. falciparum growth inhibition at 96 hours; P. falciparum luciferase reporter growth, 96 h; Potency, µM (titrated, usually from 28.7 µM), without a hit: at the top dose activity change, negative = inhibition, hits mostly inhibitors; 6.9% of 320,000 active; AID 504834; note: potency is the fitted concentration of half-maximal effect; % is set by controls: 0 for no effect and ±100 for the full control effect
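Two-generation exposure (96 h) targets delayed-death phenotype. Reporter parasites carrying integrated firefly luciferase, in red cells at 2% hematocrit and 0.05% parasitemia final, kept at 37 C, 5% CO2; luminescence loss indicates inhibition.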
Pf growth 48h – inhibits P. falciparum growth in the first generation, 48 h; Potency, µM (top dose mostly 28.7 µM), for inactives: at the top dose activity change, negative = inhibition, usual class: inhibitors; 5.9% of 310,000 active; P. falciparum luciferase growth in erythrocytes, 48 h; note: potency is the fitted concentration of half-maximal effect; % is set by controls: 0 for no effect and ±100 for the full control effect
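Here the parasites carry a stable luciferase gene and grow inside erythrocytes in Albumax-based RPMI medium with compound for one erythrocytic cycle. Activity is scored as loss of luminescent signal.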
Numbers without * were called inactive. This is a sample that favours compounds with a hit; in the whole collection about 21% have one here. Unless noted, calls come from the whole dose curve; as a rule, active = well fitted inhibition curve with a large enough effect; inconclusive = small, poorly fitted or top-dose-only effect, or another doubt; inactive = no such curve, though single readings can be large or run the other way.

What do the screens show for `O=c1[nH]c2cc(Cl)c(O)cc2o1`?
Cycloheximide cs: -1; Shiga toxin inh: 10

What do the screens show for `CCOC(=O)c1ccc(OS(=O)(=O)c2ccccc2)c(OC)c1`?
HCV inhibitor: inconclusive; Cycloheximide cs: 50*; Shiga toxin inh: active; HCMV antiviral: 10; Pf growth 96h: 351%; Pf growth 48h: 198%

What do the screens show for `COC(=O)C1=C(C)N(Cc2ccccc2C(F)(F)F)C(=NCc2ccc(C(F)(F)F)cc2)NC1c1cccc(Cl)c1` (stereo not given)?
HCMV antiviral: -26

What do the screens show for `Cc1ccc(-c2cc3ncc4c(n3n2)-c2cc(F)ccc2OC4)cc1`?
HCMV antiviral: 25

What do the screens show for `CCCCNC(=O)Nc1ccccc1C(=O)Nc1ccc(OC)cc1`?
HCV inhibitor: -24%; Cycloheximide cs: 0; Shiga toxin inh: -10; HCMV antiviral: -7; Pf growth 96h: 306%

Results for Cc1ccccc1SCCNC(=O)CCc1ccccc1 ?
Cycloheximide cs: 26; Shiga toxin inh: 28*; Pf growth 96h: 54%; Pf growth 48h: 30%

Results for O=C(c1cc(-c2cccs2)on1)N1CCN(C(c2ccccc2)c2ccccc2)CC1 ?
HCV inhibitor: 2.8µM*; Cycloheximide cs: 7; Shiga toxin inh: -2; HCMV antiviral: inconclusive; Pf growth 96h: 40%; Pf growth 48h: 6.6µM*

What do the screens show for `Cn1c(=O)[nH]c(=O)c2c1nc(SCCN1CCCCC1)n2Cc1ccccc1`?
HCV inhibitor: 9%; Cycloheximide cs: -1; Shiga toxin inh: -5; HCMV antiviral: -20; Pf growth 96h: -22%; Pf growth 48h: inconclusive

How did COc1cc(NC(=S)NC(=O)c2cccs2)ccc1NC(=O)C(C)C do in these assays?
HCV inhibitor: -26%; Cycloheximide cs: 23*; Shiga toxin inh: 56*; HCMV antiviral: -17; Pf growth 96h: -18%; Pf growth 48h: 2%

How did CCOC(=O)N1CCc2c(sc3c2c(=O)n(CCc2ccccc2)c(=O)n3Cc2c(F)cccc2Cl)C1 do in these assays?
HCMV antiviral: -7

Results for O=c1cc(-c2ccccc2O)nc(-c2ccccc2)[nH]1 ?
HCV inhibitor: 5%; HCMV antiviral: 14

How did Clc1cc2cccnc2c2ncccc12 do in these assays?
HCV inhibitor: 2.8µM*; HCMV antiviral: -96*; Pf growth 96h: 12µM*; Pf growth 48h: 12µM*

What do the screens show for `CC1(C(=O)OCC(=O)Nc2ccccc2)CC1(Cl)Cl` (stereo not given)?
HCV inhibitor: 7%; Cycloheximide cs: 34*; Shiga toxin inh: 67*; HCMV antiviral: -5; Pf growth 96h: 52%; Pf growth 48h: 28%

What do the screens show for `COc1ccc(C2C(C(C)=O)=C(O)C(=O)N2CCO)c(OC)c1` (stereo not given)?
HCV inhibitor: 10%; Cycloheximide cs: -4; Shiga toxin inh: -15; HCMV antiviral: 5; Pf growth 96h: 12µM*; Pf growth 48h: 5%

Results for COc1ccc(NS(=O)(=O)NC(=O)c2c(C)n(C)c3ccccc23)cc1 ?
HCV inhibitor: 15%; Cycloheximide cs: 24*; Shiga toxin inh: -6; HCMV antiviral: 0; Pf growth 96h: 8%; Pf growth 48h: 28%

How did Cc1ccc(Cn2cnc3c(cnn3C(C)(C)C)c2=O)cc1 do in these assays?
HCV inhibitor: 11µM*; Cycloheximide cs: 9; Shiga toxin inh: 20; HCMV antiviral: inconclusive; Pf growth 96h: -20%; Pf growth 48h: 56%

What do the screens show for `Cc1cc(C(=O)N/N=C/c2cccn2C)no1`?
HCV inhibitor: 6%; Cycloheximide cs: 10; Shiga toxin inh: 18*; HCMV antiviral: -28; Pf growth 96h: -9%; Pf growth 48h: 20%

What do the screens show for `Cc1occc1-c1nnc(SCC(=O)N(C)C)o1`?
HCV inhibitor: 21%; Cycloheximide cs: 33*; Shiga toxin inh: 54; HCMV antiviral: 27; Pf growth 96h: 54%
